This is part of a sample that, as a whole, favours compounds with a hit. Of some 79,000 tested, about 15% had one in any assay. Values without a mark were called inactive. Activity calls are given as the source filed them. Rule as the data show it: active = growth inhibition above about 70%; inactive = the rest.
Assay: NCI Yeast Anticancer Drug Screen. Data for the rad50EPP+ strain (AID 151);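 also: 0% = growth of vehicle-treated control cultures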
Details: S. cerevisiae rad50 mutant strain, active compounds read high
Protocol: Growth inhibition of yeast strains with defined genetic alterations is measured as a screen for potential anti-cancer activity. Selected strains with alterations in DNA damage repair or cell cycle control were exposed to compounds and growth inhibition was measured relative to vehicle treated controls. The strain used in this assay is rad50EPP+

SMILES | growth inhibition (at 1.2 µM) [%] | growth inhibition (at 3.7 µM) [%] | growth inhibition (at 11.0 µM) [%] | growth inhibition (at 33.0 µM) | growth inhibition (at 100.0 µM)
CCCCN(CCC#N)c1ccc(/C=C/c2ccnc3ccccc23)cc1 | -3 | 7 | 30 | 38% | 26%
O=C(Oc1ccc([N+](=O)[O-])cc1)c1ccc([N+](=O)[O-])cc1 | 5 | 2 | -3 | 9% | 11%
CCCCCCCCCCCCOCCOCCOCC(N)=O | -14 | -20 | -11 | 10% | 80% (active)
Cc1ccc(C)c(C(=N)c2ccccc2Cc2ccccc2)c1 | -4 | 2 | 31 | 84% (active) | 94% (active)
S=C1N(c2ccc(Cl)cc2)C2=C(N=Nc3ccccc3)C(=Nc3ccccc3S2)N1c1ccccn1 | -11 | 3 | 61 | 94% (active) | 97% (active)
N#C/C(=C\NC(=S)Nc1ccc(S(N)(=O)=O)cc1)C(=O)c1ccc2ccccc2c1 | -1 | -3 | 0 | 0% | -2%
O=C1c2ccccc2C(=O)c2c(O)c(NCCNCCO)cc(O)c21 | -4 | 8 | 2 | 16% | 92% (active)
O=C1Oc2ccccc2C(=O)/C1=C/N1C(=O)N/C(=C\c2ccccc2Br)C1=O | -2 | 1 | 6 | 21% | 57%
